We go through 91 compounds from PubChem BioAssay AID463173 (ICCB-Longwood Screening Facility, Harvard Medical School, 2010).

Structures are written as SMILES. About 1,700 (3.3%) of roughly 52,000 compounds were called active. Rule as the data show it: active = survival mostly below about 52% (no sharp cut-off); inactive = mostly above about 56%. Shown is part of a subset that was picked to be rich in actives.

In the test the test system is Wild type. Nature of the test: growth inhibition of S. aureus wild type versus tarO mutant, primary screen, teichoic acid synthesis inhibitors, RN4220, OD600 (AID 463173). The following applies: S. aureus RN4220 wild type/DeltatarO growth, OD600, 18 h, stronger effect = lower value, screened at 18.75 µg/mL (by protocol).
Take `O=C(Nc1cccc(F)c1)c1cnc2sc(N3CCCC3)nn2c1=O`: the survival was 74% (inactive).

In the case of `CC(C)(C)c1ccc(Oc2ccc(NC(=O)CCC(=O)OCC(=O)c3ccccc3)cc2)cc1`, the survival was 86% (inactive).

For the compound `O=C(CC1(O)C(=O)N(CCc2ccccc2)c2ccc(Br)cc21)c1ccccc1` (stereo unspecified), the survival is 15% (inactive).

For the compound `COc1ccccc1NC(=O)c1c(NC(=O)Cc2ccccc2)sc2c1CCC(C(C)(C)C)C2` (stereo unspecified), the survival was 102% (inactive).

As for `CCOC(=O)c1cnc2c(CC)cccc2c1NCCO`, the survival was 116% (inactive).

As to `O=C(Nc1cccc(OCc2cc(=O)n3ccccc3n2)c1)Nc1cccc(C(F)(F)F)c1`, the survival was -6% (active).

Turning to `COC(=O)c1cc2oc3ccccc3c2n1Cc1ccc(C)cc1`, the survival is 82% (inactive).

On to `Cc1ccc(NC(=O)N2CC3CCCN3c3ccccc32)cc1Cl` (stereo unspecified), for which the survival is 83% (inactive).

On to `Brc1cccc(-c2nn(-c3ccccc3)c3c2cnc2cc4c(cc23)OCO4)c1`, for which the survival was 86% (inactive).

Consider `O=S(=O)(Nc1nc2n(n1)C(c1ccc(F)cc1)C=C(c1ccccc1)N2)c1ccccc1` (stereo unspecified), for which the survival was 74% (inactive).

With `CCCCCn1c(CNC(=O)c2ccccc2)nc2ccccc21`, the survival was 89% (inactive).

Regarding `Cc1nn(C)c2c1c(C(F)(F)F)cc(=O)n2CC(=O)N1CCCCC1`, the survival was 67% (inactive).

On to `COC(=O)c1ccc(Cl)cc1NC(=O)N(C)CCc1c(C)nn(C)c1C`, for which the survival was 111% (inactive).

With `Cc1cccc(CNS(=O)(=O)c2ccc3[nH]c(=O)ccc3c2)c1`, the survival was 124% (inactive).

As to `C=Cc1ccc(Cn2c(=O)n(CC3CCC(C(=O)NC(C)C)CC3)c(=O)c3sccc32)cc1` (stereo unspecified), the survival is 81% (inactive).

As for `CCCOc1ccccc1C(=O)N1CCC(c2nc3ccccc3s2)CC1`, the survival is 68% (inactive).

For the compound `Cc1cc2c(cc1NS(=O)(=O)c1ccc(Br)cc1)n(C)c(=O)c(=O)n2C`, the survival is 129% (inactive).

Consider `Cc1cccc(NC(=O)CSc2nc3n[nH]c(C)c3c(=N)n2-c2cccc(Cl)c2)c1`, for which the survival was 14% (active).

With `Cc1ccc(-c2nc(-c3cccs3)c(-c3cccs3)[nH]2)cc1`, the survival was 76% (inactive).

Turning to `COCCN1C(=O)c2[nH]nc(-c3ccccc3O)c2C1c1ccc(Cl)c(Cl)c1` (stereo unspecified), the survival was 3% (active).

In the case of `COc1cccc(NC(=O)CSc2nc3ccccc3nc2N2CCOCC2)c1`, the survival was 67% (inactive).

In the case of `CCCCN(CCCC)c1ncnc2c1cnn2-c1cccc(C)c1`, the survival was 91% (inactive).

`Cc1oc2ncn(CC(C)C)c(=O)c2c1C(=O)NCCCN(C)Cc1ccccc1`: the survival is 76% (inactive).

Consider `CCc1cccc(NS(=O)(=O)c2ccc3c(c2)CC(C)N3C(=O)C2CC2)c1` (stereo unspecified), for which the survival was 80% (inactive).

`O=c1oc2ccc(Br)cc2cc1-c1nc(-c2ccccc2)no1`: the survival was 66% (inactive).

Turning to `CCc1cccc(-n2nnc(-c3nsc(NC(=O)c4cccs4)n3)c2C)c1`, the survival was -6% (active).

With `CCc1ccc(NC(=O)CN2CCN(C3CCCCC3)C(=O)C2=O)cc1`, the survival is 77% (inactive).

For `CCOC(=O)c1[nH]c(C)c(CCC(=O)NCc2cccc(C)c2)c1C`, the survival is 105% (inactive).

With `CC(C)CN(CCCNC(=O)c1cc(=O)[nH]c2ccc(S(=O)(=O)N3CCCCCC3)cc12)CC(C)C`, the survival is 68% (inactive).

On to `Nc1c(C(=O)c2ccc(F)cc2)sc(Nc2ccccc2F)c1S(=O)(=O)c1ccc(Br)cc1`, for which the survival was 74% (inactive).

For `Cc1cccc(C(=O)NCc2nc3ccccc3n2Cc2ccccc2Cl)c1`, the survival is 107% (inactive).

Turning to `Cc1ccc(OCC(=O)Nc2ccc(C(=O)OCc3cc(=O)n4nc(C5CC5)sc4n3)cc2)cc1`, the survival was 81% (inactive).

With `C/C=C/C(=O)N1CCCC(c2nc(-c3cccc(OC)c3)no2)C1` (stereo unspecified), the survival is 95% (inactive).

For `Cc1ccc(C(=O)N2CC3(C)CC2CC(C)(C)C3)cc1` (stereo unspecified), the survival is 110% (inactive).

`COC(=O)c1cccc2c1NC(c1cccnc1)C1CC=CC21` (stereo unspecified): the survival is 111% (inactive).

Consider `Cc1noc(C)c1S(=O)(=O)N(CC(=O)NCc1ccccc1Cl)c1ccc(C(C)C)cc1`, for which the survival was 82% (inactive).

Turning to `CCc1ccc(CNC(=O)CCCn2ccc3cc(S(=O)(=O)N4CCCC4)ccc32)cc1`, the survival was 63% (inactive).

Take `CC(=O)c1ccc(NC(=O)c2cccc(NC(=O)N3CCSc4ncccc43)c2)cc1`: the survival was 55% (inactive).

Turning to `CCCN(C(=O)C(C)C)c1nnc(-c2cc(OC)c(OC)c(OC)c2)s1`, the survival was 120% (inactive).

Turning to `Cc1cc(N2CCCC(O)C2)n2nc(C)c(-c3ccc(F)cc3)c2n1` (stereo unspecified), the survival is 120% (inactive).

Regarding `Cc1ccc(-c2nc3c(C)cccn3c2Nc2ccccc2C)s1`, the survival was -2% (active).

For the compound `CCC(C)NC(=O)CSc1nc(-c2ccc(F)cc2)cc(C(F)(F)F)n1` (stereo unspecified), the survival was 81% (inactive).

Turning to `Fc1ccc(F)c(Nc2c3c(nc4ccc(Cl)cc24)CCC3)c1`, the survival is -1% (active).

With `COc1cccc(-c2cc(C(F)(F)F)nc(NCCc3ccc(OC)c(OC)c3)n2)c1`, the survival is 25% (inactive).

Turning to `Cc1ccc(CCNC(=O)c2ccc3c(c2)N(Cc2cccc(F)c2)C(=O)c2ccccc2S3)cc1`, the survival was 71% (inactive).

As to `COC(=O)c1c(NC(=O)COc2ccc(Cl)cc2)sc(C)c1C`, the survival was 73% (inactive).

Turning to `CCOC(=O)C1CCCN(C(=O)c2[nH]c3ccccc3c2Sc2ccc(Cl)cc2)C1` (stereo unspecified), the survival was 75% (inactive).

For the compound `Cc1ccccc1-c1nnc(SCC(=O)N2CCCc3ccccc32)o1`, the survival is 15% (active).

Consider `Oc1cccc(-c2nc(-c3cccs3)c(-c3cccs3)[nH]2)c1`, for which the survival was 3% (active).

In the case of `COc1ccccc1CNS(=O)(=O)c1ccc(-c2cc(C(F)(F)F)on2)s1`, the survival is 73% (inactive).

Turning to `O=C(Cc1ccccc1)Nc1c(C(=O)c2ccccc2)oc2ccccc12`, the survival was 7% (active).

In the case of `CCc1ccc(NC(=O)[C@H](CSCc2ccccc2)N2Cc3ccccc3C2=O)cc1`, the survival is 79% (inactive).

With `COc1ccc(NC(=O)CSc2c3c(nc4ccc(Cl)cc24)CCCC3)cc1Cl`, the survival is 75% (inactive).

For `Cc1cccc(NC(=O)C2CCN(c3nnc(-n4c(C)ccc4C)s3)CC2)c1C`, the survival is 132% (inactive).

Turning to `Cc1ccnc(N2CCC(C(=O)NCc3ccc(F)cc3)CC2)n1`, the survival was 105% (inactive).

Consider `Cc1ccc(-c2cc(C(=O)Oc3ccccc3Cl)no2)cc1C`, for which the survival was -6% (active).

Take `Cc1csc2nc(-c3cccc(NC(=O)c4c(F)cccc4F)c3)cn12`: the survival was 121% (inactive).

On to `COc1ccc(NC(=O)c2ccc(-c3nc(COc4ccccc4)c(C)o3)cc2)cc1`, for which the survival is 84% (inactive).

`CCNC(=O)c1c(C)oc2ncn(C)c(=O)c12`: the survival was 119% (inactive).

`CCOc1ccccc1CNS(=O)(=O)c1cnc(N)nc1`: the survival was 55% (inactive).

`Cc1cccc(OC(=O)c2cc(-c3ccc(Cl)cc3)on2)c1C`: the survival is 116% (inactive).

As to `CC(=O)Nc1ccc(NC(=O)c2c(C)nn(-c3ccccc3)c2-n2cccc2)cc1`, the survival is 80% (inactive).

Consider `CCc1ccc(-n2nc(C)c3c(C(=O)Nc4ccc(Cl)cc4)cc(C)nc32)cc1`, for which the survival was 53% (inactive).

Turning to `Cc1ccc(C2=Nc3ccccc3N(CC(=O)Nc3ccccc3F)C(=O)C2)cc1C`, the survival is 83% (inactive).

On to `Cc1ccc2nc(-c3ccc(C)s3)c(Nc3ccc4c(c3)OCCO4)n2c1`, for which the survival was 83% (inactive).

Regarding `CCCCNC(=O)C1CCN(c2nc3ccccc3nc2C(F)(F)F)CC1`, the survival is 82% (inactive).

On to `CCCN(C(=O)c1cc2c(s1)-c1ccccc1OC2)c1ccc(C(C)C)cc1`, for which the survival is 5% (active).

With `CCOC(=O)c1c(Oc2ccc(C(=O)OC)cc2)nnc(-c2ccccc2)c1-c1ccccc1`, the survival is 87% (inactive).

For the compound `COc1ccc(Nc2ncnc3sc4c(c23)CCCC4)cc1`, the survival is 73% (inactive).

As to `CCOc1cc(C)c(C(C)C)cc1S(=O)(=O)n1ccnc1CC`, the survival was -11% (active).

For `CCCCN(C(=O)c1cccs1)c1nnc(-c2cc(OC)cc(OC)c2)s1`, the survival is 116% (inactive).

On to `CCCOc1ccc(CNC(=O)c2ccc(-n3c(C)cc4c3CCC(C)C4)cc2)cc1` (stereo unspecified), for which the survival is 113% (inactive).

On to `CCc1ccc(NC(=O)CCn2cnc3ccccc3c2=O)cc1`, for which the survival was 72% (inactive).

`CCOC(=O)C(C)(C)Sc1nnc(COc2ccccc2)n1CC`: the survival was 100% (inactive).

`CCOC(=O)c1cnc2c(OC)cccc2c1N1CCN(c2ccccc2F)CC1`: the survival is -14% (active).

`O=C(c1cc(-c2ccccc2)on1)N1CCCCC1`: the survival is 113% (inactive).

For `Cc1ccc(S(=O)(=O)c2nc(-c3cccc(C)c3)oc2N2CCCCC2)cc1`, the survival was 2% (active).

As to `CC(=O)Nc1ccc(NC(=O)Cn2c(=O)ccc3cc(S(=O)(=O)N4CCC(C)CC4)ccc32)cc1`, the survival was 91% (inactive).

Turning to `CC(C)CCNC(=O)C(=O)Nc1c2c(nn1-c1ccccc1)CS(=O)(=O)C2`, the survival is 90% (inactive).

In the case of `O=S(=O)(Nc1ccc(-c2ccc(N3CCCC3)nn2)cc1)c1ccc(OC(F)(F)F)cc1`, the survival was -6% (active).

Turning to `CCOC(=O)c1noc2ncn(CC(=O)Nc3ccc(F)cc3Cl)c(=O)c12`, the survival was -6% (active).

As for `Cc1cncn1CCc1nc2c3ccccc3nc(SCC(=O)Nc3cccc(Cl)c3)n2n1`, the survival was 80% (inactive).

As for `Cn1c(=O)n(C)c2cc(N3CCOCC3)c(NS(=O)(=O)c3ccc(Cl)cc3)cc21`, the survival is 93% (inactive).

Regarding `COc1ccccc1N1CCN(c2ncnc3c2cnn3-c2cccc(Cl)c2)CC1`, the survival was -4% (active).

For the compound `COc1cc(C(=O)Nc2ccc3nc(SCc4ccccc4)sc3c2)cc(OC)c1OC`, the survival is 86% (inactive).

Consider `Cc1coc2c(C)c3oc(=O)c(CCC(=O)NCCc4ccccc4)c(C)c3cc12`, for which the survival was 84% (inactive).

On to `CCN(CC)S(=O)(=O)c1ccc(NC(=O)[C@H](CSCc2ccccc2)N2Cc3ccccc3C2=O)cc1`, for which the survival is 130% (inactive).

Take `CCOC(=O)c1c(C)n(-c2ccccc2)c2ccc(OC(=O)c3cccc(Cl)c3)cc12`: the survival is 78% (inactive).

With `Clc1cccc(C2=NC(c3cccs3)=Nc3ccc(Br)cc3N2)c1`, the survival is 79% (inactive).

Consider `CC(=O)Nc1cccc(NC(=O)Cn2c(-c3cccnc3)ccc(C#N)c2=O)c1`, for which the survival was 89% (inactive).

Take `Cc1ccc(NC(=O)C2CCN(C(=O)c3cnn(-c4ccccc4)c3-n3cccc3)CC2)cc1C`: the survival was 84% (inactive).
